Sampled rows, rich in hits. Any-hit rate of the full collection: about 3.7%.
ELG1 repair inh: blocks ELG1-dependent DNA repair in HEK293T cells | AID 504467 | hit rate 2.3% among 330,000 | Potency, µM (top dose mostly 46.1 µM), without a hit: at the highest dose activity change, negative = inhibition, most hits filed as inhibitors | HEK293T ELG1-luciferase reporter, luminescence, 16 h; DNA damage induced by 5-fluorouridine; note: % is set by controls: 0 for no effect and ±100 for the full control effect; nearly all actives have a fitted effect of over 55% in size
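Cells (2,000 per well) received 5-fluorouridine plus test compound or DMSO and were incubated 16 hr at 37 °C, 5% CO2. Luciferase activity was read by luminescence 30 min after ONE-Glo addition; signal suppression marked inhibition of damage-induced ELG1 function.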
A549 tox: kills or reduces viability of A549 cells in Nrf2 counter-screen | A549 ARE-Fluc cells, CellTiter-Fluor viability, 18-24 h | Potency, µM (titrated, usually from 46 µM), for the others: top-dose activity change, negative = cytotoxicity, hits mostly inhibitors | hit rate 0.16% among 390,000; note: % is set by controls: 0 for no effect and ±100 for the full control effect
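A549 ARE-Fluc cells in 5% FBS OPTI-MEM, 5000 cells/well, rested 2 h then exposed to compounds in concentration-response for 18-24 h at 37 °C. Viability by CellTiter-Fluor fluorescence (Ex 405/Em 525) after 30 min; luciferase luminescence (BugLite, 15 min, RT) read afterwards.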
Nrf2 inh: Nrf2 pathway inhibition | hit rate 2.1% among 360,000 | A549 ARE-Fluc reporter, luciferase luminescence, 18-24 h | AID 504444 | Potency, µM (highest dose often 46 µM), for inactives: at the highest dose activity change, negative = inhibition, hits mostly inhibitors; note: % is set by controls: 0 for no effect and ±100 for the full control effect; nearly all actives have a fitted effect of over 60% in size
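Two sequential reads on A549 ARE_Fluc cells exposed to compound for 18-24 h: a CellTiter-Fluor fluorescence read for viability, then a luciferase luminescence read for Nrf2/ARE activity.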
Nrf2 ARE act: Nrf2 pathway activation | hit rate 0.31% among 410,000 | AREc32 ARE-luciferase reporter (MCF7-derived line), luminescence, 24 h | Potency, µM (titrated, usually from 46.1 µM), without a hit: at the top dose activation, hits mostly activators; note: % of control where 0% means no effect; nearly all actives have a fitted effect of over 65% in size
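AREc32 cells carrying an ARE-driven firefly luciferase reporter were seeded at 1000 cells/well in OPTI-MEM with 5% FBS, then exposed to compound for 24 hr at 37 deg C. Luminescence was read with Steady-Glo after 30 min at RT.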
* = called active by the depositor; ? = inconclusive; · = not tested or not shown; [ ] = another dose, or the depositor's remark. Calls come from the whole dose curve; as a rule, active = well fitted curve in the direction sought with a large enough effect; inconclusive = small, poorly fitted or top-dose-only effect, or another doubt; inactive = no such curve, though single readings can be large; an effect the other way counts as inactive or inconclusive. Potency is the fitted concentration of half-maximal effect.

SMILES	ELG1 repair inh	A549 tox	Nrf2 inh	Nrf2 ARE act
COc1ccc(C2Nc3ccccc3C(=O)N2CCO)cc1COc1ccc(NC(C)=O)cc1 (stereo not drawn)	·	-9%	-11%	·
CCc1nnc(NS(=O)(=O)c2ccc(NC(=O)c3ccc([N+](=O)[O-])s3)cc2)s1	·	·	·	14µM*
Cc1ccc(NC(=O)c2ccc(NS(=O)(=O)/C=C/c3ccccc3)cc2)nc1	-7%	-7%	21µM*	2%
Cc1nc2ccccc2n1CC(=O)NC1CCCC1	-29%	2%	-24%	-1%
CN(C)c1ccc(Nc2ncnc3ccc(Br)cc23)cc1	8.2µM*	-6%	?	0%
O=C(O)c1ccccc1Nc1cc(Cl)c2nonc2c1[N+](=O)[O-]	6%	?	5%	3%
CCc1ccc(NC(=O)C2=CC(c3ccc(OC)c(OC)c3)=NS(=O)(=O)N2C)cc1	13µM*	-20%	23µM*	0%
COc1ccc(OC)c(NC(=O)c2ccc(OCC(=O)N3CCOCC3)c(OC)c2)c1	-13%	0%	-19%	0%
CCC(=O)N1N=C(c2cccc(NS(C)(=O)=O)c2)CC1c1cccs1 (stereo not drawn)	23µM*	-1%	-19%	1%
Oc1ccc2ccccc2c1/C=N/Nc1nnc(-c2ncc[nH]2)c2ccccc12	?	·	5.2µM*	-1%
Cc1ccc(C(=O)Nn2c(C)nc3ccccc3c2=O)cc1C	-7%	-4%	-11%	-1%
Cc1ccc(C(=O)Nc2ccc(S(=O)(=O)N3CCc4ccccc43)cc2)o1	·	-23%	21µM*	1%
CCOc1ccc(NC(=O)CNC(=O)c2nn(-c3ccc(OC)cc3)c(=O)c3ccccc23)cc1	?	1%	?	0%
Cc1nn(-c2ccccn2)c2c1C(c1ccccc1Cl)C1=C(N2)c2ccccc2C1=O (stereo not drawn)	21µM*	-4%	-3%	0%
COC(=O)c1sc(NC(=O)c2cc(-c3ccccc3)nc3ccccc23)c(C#N)c1C	-2%	?	9.2µM*	5%
COCC(C)NC(=O)c1cc(S(=O)(=O)N2CCCCC2)ccc1N1CCOCC1 (stereo not drawn)	7%	0%	-5%	0%
CC(C)(C)NC(=S)Nc1cccc(C(F)(F)F)c1	12µM*	-1%	?	3%
CCOC(=O)N1CCN(S(=O)(=O)c2ccc(C)cc2)C1c1ccc(OC)cc1 (stereo not drawn)	?	-3%	?	0%
COc1cc(OC)cc(-c2sc3ccc(OC)cc3c2-c2ccc(O)cc2)c1	?	-4%	-24%	8%
CCC(=O)N1CCN(c2ccc(NC(=O)c3cc4ccccc4o3)cc2Cl)CC1	5.8µM*	?	?	-3%
COc1cc(C(=O)Nc2ccc(-c3nc4cc(C)ccc4o3)c(O)c2)cc(OC)c1OC	?	-16%	21µM*	0%
CCCCOc1ccc(C(=O)C(CN2CCOCC2)c2ccccc2)cc1 (stereo not drawn)	?	-24%	?	?
CCOc1ccc(-n2c(=S)sc3c(=O)[nH]c(SCC(=O)C(C)(C)C)nc32)cc1	15µM*	0%	?	4%
COc1cc(OC)cc(-n2nc(C(=O)N3CC(C)CC(C)C3)c3ccccc3c2=O)c1 (stereo not drawn)	21µM*	-11%	-26%	0%
Cc1ccccc1NC(=O)c1ccc(C)c(S(=O)(=O)N2CCN(C)CC2)c1	5%	10%	3%	2%
SMILES	ELG1 repair inh	A549 tox	Nrf2 inh	Nrf2 ARE act
COc1cc(-c2nnc(CSc3nc4ccccc4s3)o2)cc(OC)c1OC	12µM*	·	·	·
CCn1c(=O)cc(OCC(=O)NCc2ccccc2OC)c2ccccc21	·	-5%	-13%	-2%
O=C(Nc1ccc2oc(-c3ccccc3F)nc2c1)c1ccc2c(c1)OCCO2	?	?	13µM*	0%
C=CCNC(=S)N/N=C/c1ccc(C(F)(F)F)cc1	4.6µM*	-3%	?	4%
Cc1cc(C)c(OCC(=O)Nc2nnc(-c3ccco3)o2)c(C)c1	-10%	1%	7%	0%
CCOc1cc(/C=C/c2ccc3cccc([N+](=O)[O-])c3n2)ccc1O	-23%	?	23µM*	?
O=C(NNc1ccccc1)C(=O)NNS(=O)(=O)c1ccc([N+](=O)[O-])cc1	-18%	-15%	18µM*	1%
COc1ccccc1CCNC(=O)C(=O)NCC(c1ccco1)S(=O)(=O)c1ccc(C)cc1 (stereo not drawn)	·	-4%	·	2%
COc1cccc(CNC(=O)CCCn2c(=O)c3cccn3c3ccc(F)cc32)c1OC	·	0%	10%	7%
O=C(OCC(=O)c1ccc[nH]1)c1ccccc1	?	3%	26%	3%
CNC(=O)c1ccc(Nc2nnc(-c3ccc(C)c(S(=O)(=O)NCC4CCCO4)c3)c3ccccc23)cc1 (stereo not drawn)	?	6%	-17%	0%
COC(=O)c1cn(CC(=O)Nc2ccccc2C)c2ccccc12	-7%	3%	-1%	-1%
Cc1cc(C(=O)CSc2nc3ccc(Cl)cc3[nH]2)c(C)n1C	-9%	-10%	-7%	1%
Cc1nc(N2CCCCC2)c2c(C)c(C(=O)Nc3ccc4c(c3)OCCO4)sc2n1	10µM*	3%	13%	0%
Cc1cc(C)cc(N(C(=O)CNC(=O)c2ccco2)C(C(=O)NC2CCCCC2)c2cccnc2)c1 (stereo not drawn)	8%	5%	5%	0%
O=C1COc2ccc(S(=O)(=O)CCC(=O)N3CCN(c4ccccc4)CC3)cc2N1	7%	-3%	2%	0%
CCC(C)(C)NC(=O)C(c1cccnc1)N(C(=O)c1csnn1)c1ccc(C)cc1 (stereo not drawn)	10%	1%	1%	-1%
COc1ccc(-c2cc(-c3nnc(COC(=O)C4CC4C)o3)c3ccccc3n2)cc1OC (stereo not drawn)	9.2µM*	?	-25%	3%
COc1cc(OC)c(NC(=O)C(NS(=O)(=O)c2cccc3nsnc23)c2ccccc2)cc1Cl (stereo not drawn)	·	2%	19%	3%
COc1ccc(/C=C2\C(=O)c3ccccc3OC2c2ccccc2)cc1 (stereo not drawn)	23µM*	-2%	-1%	27%
CCN(CC)CCN(C(=O)CCS(=O)(=O)c1ccccc1)c1nc2cc3c(cc2s1)OCO3	-2%	0%	-1%	13%
Nc1ccc(-c2n[nH]c(=O)c3ccccc23)cc1N	-4%	0%	16µM*	3%
CC1(C)N=C(c2ccc(F)cc2)C(=O)N1CC(=O)Nc1ccccc1Cl	·	-12%	?	0%
CCOC(=O)c1ccc(NC(=O)Cn2c(=O)cc(C(F)(F)F)c3c(C)nn(C)c32)cc1	·	12%	42%	-1%
NC(=O)c1nsc(C(=O)N(c2ccccc2F)C(C(=O)NCc2ccccc2)c2ccc(O)cc2)c1N (stereo not drawn)	6.5µM*	-18%	-28%	5%
Cc1cccc(C)c1NC(=O)NC1(C(=O)NCC2CCCO2)CCCCC1 (stereo not drawn)	0%	14%	?	2%
COc1ccc(OCCNC(=O)C2(C)CCN2Cc2ccc3ccccc3c2)cc1 (stereo not drawn)	·	·	·	-2%
Cc1ccc(CNC(=O)c2oc3c(c2C)-c2nn(Cc4ccc(Cl)cc4)cc2CC3)cc1	·	8%	6%	4%

From PubChem
